Source: PubChem BioAssay AID493214 (National Center for Advancing Translational Sciences (NCATS), 2011)
Active and inactive are the calls of the source. Calls follow the shape of the dose curve; as a rule, active = well fitted inhibition curve with a large enough effect; inactive = no such curve, though single readings can be large or run the other way.

biological target: 4'-phosphopantetheinyl transferase ffp (Bacillus subtilis) (UniProt Q9F4F7); test: Inhibitos of Bacillus subtilis Sfp phosphopantetheinyl transferase (PPTase): Dry Powder Followup; settings: purified Sfp PPTase enzyme assay, dry powder retest
Sequence (Q9F4F7 whole entry, looked up): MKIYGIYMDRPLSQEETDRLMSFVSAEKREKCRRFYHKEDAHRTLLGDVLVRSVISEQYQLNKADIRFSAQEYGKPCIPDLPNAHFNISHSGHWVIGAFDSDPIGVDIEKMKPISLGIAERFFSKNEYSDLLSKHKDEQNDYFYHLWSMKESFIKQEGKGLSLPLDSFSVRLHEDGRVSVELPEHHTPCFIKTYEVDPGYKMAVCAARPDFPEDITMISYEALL
Text: The covalent attachment of a phosphopantetheinyl (4'-PP) arm to a variety of synthases and other proteins is a key posttranslational protein modification. The 4'-PP is installed on the proteins post-translationally from coenzyme A (CoA) on a conserved serine residue by action of phosphopantetheinyl transferase (PPTase) enzymes. Phosphopantetheinylation is essential for synthase activity, and removal of the PPTase gene precludes natural product synthesis in microorganisms, or in the case of fatty acid biosynthesis, renders the organism unviable. PPTase enzymes belong to a distinct structural superfamily. Within bacteria, these enzymes are grouped into two classes based upon primary structure, the AcpS-Type and Sfp-Type PPTases.
Sfp-type PPTases, corresponding to an activator of surfactin production in Bacillus subtilis, are responsible for modifying type I polyketide and nonribosomal peptide synthases of prokaryotes. Sfp-type PPTases are responsible for the activation of a variety of pathogen-associated virulence factors. Among these compounds are toxins such as mycolactone from Mycobacterium ulcerans, siderophores such as vibriobactin from Vibrio cholerae or mycobactin from Mycobacterium tuberculosis, as well as the mycolic acids which form the waxy cell wall of Mycobacteria. The biosyntheses of these natural products are considered attractive targets for drug design.
In search of small molecule Sfp-PPTase inhibitors, a fluorescence quenching assay was developed for detection of Bacillus subtilis Sfp-PPTase enzymatic activity in a miniaturized high-throughput format. The consensus ybbr acceptor peptide DALEFIASKLA was N-terminally labeled with Black Hole Quencher-2 (BHQ-2) and used in combination with rhodamine-labeled coenzyme A as a co-substrate.
Inhibition of Sfp-PPTase was detected by recording the fluorescence intensity change over a 30-minute reaction period at a 525 nm excitation and 598 nm emission. Reagents were supplied by Michael Burkart and Timothy Foley, University of California at San Diego.
This assay is a followup of dry powder purchasing, QC'ing of samples and retesting in the primary screening protocol.
Assay Buffer: 50 mM Hepes-Na pH 7.6, 10 mM MgCl2, 0.01% Nonidet P-40, and 0.01% BSA.
3 uL of Sfp-PPTase enzyme (final concentration 15 nM) and 1 uL of substrate mixture (final concentration for rhodamine-CoA and BHQ-2-YbbR 5 uM and 12.5 uM, respectively) dispensed in columns 1, 2, 5 - 48. Columns 1 and 2 used to generate neutral control (uninhibited reaction)
Three uL of reagents, consisting of buffer (in columns 3 and 4 as negative control) and Sfp-PPTase (in columns 1, 2, 5 - 48) were dispensed into 1,536-well Greiner black solid bottom plate. Compounds (23 nL) were transferred via Kalypsys pintool equipped with 1,536-pin array. The plate was incubated for 15 min at room temperature, followed by the addition of 1 uL substrate to start the reaction. The plate was then centrifuged at 1000 rpm for 15 seconds, and the fluorescence intensity recorded on a ViewLux High-throughput CCD imager (Perkin-Elmer) using standard BODIPY optics (525 nm excitation and 598 nm emission). The plate was then incubated for 30 minutes, and a second read on the ViewLux was performed. The fluorescence intensity difference over the 30-minute period was used to calculate the respective reaction rate for each well.

Potency, active:
COC(=O)c1c(NC(=O)COC(=O)c2ccc(Cl)cc2[N+](=O)[O-])sc2c1CCCCC2 37.3 µM
Cc1ccnc(NC(=S)N2CCN(c3cccc(C(F)(F)F)c3)CC2)c1 14.8 µM
O=C(Nc1nnc(COc2ccc(Cl)cc2)s1)c1ccco1 14.8 µM
CCOC(=O)c1c(NC(=O)c2ccccc2Cl)sc2c1CCc1ccccc1-2 2.64 µM
COC(=O)c1sc(NC(=O)c2cc(-c3ccccc3)nc3ccccc23)c(C#N)c1C 5.91 µM
C(=C1\Nn2c(COc3ccccc3)nnc2S1)/c1ccccc1 5.27 µM
CC(C)(C)Cc1nnc(NC(=O)CSc2ccccc2)s1 5.91 µM
CCC(C)(C)n1nnnc1C(c1ccc(O)c(OC)c1)N1CCc2ccccc2C1 (centres undefined) 21 µM
O=C(Nc1ccc(F)cc1)C1=CC(=O)N2CCN=C2S1 11.8 µM
CCOC(=O)c1c(C)[nH]c(C2=CSC(=NC3CC3)NN2)c1C 18.7 µM
O=C(CN1C(=O)CC(c2ccco2)Sc2ccccc21)Nc1ccccc1F (centres undefined) 26.4 µM
CCN1CCN(C(=S)c2ccc(O)cc2)CC1 2.35 µM
O=C(CSc1ncnc2sc3c(c12)CCCCC3)NCc1ccco1 23.5 µM
CN(C)c1ccc(C(=S)N2CCN(Cc3ccccc3)CC2)cc1 5.27 µM
O=C(CSc1ccccc1)Nc1nnc(COc2ccc(Cl)cc2)s1 6.63 µM
CCOC(=O)c1c(-c2ccc(C)o2)csc1NC(=O)CSc1nnnn1-c1ccccc1 2.35 µM
COC(=O)Nc1sc2c(c1C(N)=O)CCC(C)C2 (centres undefined) 26.4 µM
S=C(Nc1ccccn1)c1ccccn1 26.4 µM
Cc1nc(SCC(=O)c2ccc(F)cc2)n[nH]1 83.5 µM
O=C(CSc1nc2scc(-c3ccco3)c2c(=O)n1-c1ccccc1)NCC1CCCO1 (centres undefined) 3.32 µM
Nc1c(C(=O)Nc2ccccc2F)sc2nc(-c3ccco3)ccc12 10.5 µM
CCOC(=O)c1cc(-c2ccccc2)sc1NC(=O)c1ccc(OC)cc1 23.5 µM
CCOC(=O)c1nc(NCc2ccccc2)sc1C 16.7 µM
COc1ccc(OC)c(Nc2nc(=O)c3cccnc3s2)c1 13.2 µM
c1csc(-c2nn3c(C4COc5ccccc5O4)nnc3s2)c1 (centres undefined) 21 µM
O=C(/C=C/c1ccccc1)Nc1cccc(S(=O)(=O)Nc2ccccc2F)c1 0.527 µM
O=C(Nc1nnc(COc2ccc(Cl)cc2)s1)c1cccs1 18.7 µM
C(/Cc1ccccc1)=C1\Nn2c(Cn3cnc4ccccc43)nnc2S1 21 µM
CNC(=O)c1c(N)sc2c1CCCCC2 8.35 µM
CCc1c(C)sc(NC(=O)C2CCCCC2C(=O)O)c1C(N)=O (centres undefined) 2.35 µM
Clc1ccccc1-c1nnc2n1N/C(=C/Cc1ccccc1)S2 2.96 µM
Cc1ccc(C2=CSC(NC(=O)CSc3nncn3C)=NN2)cc1 21 µM
FC(F)(F)C1CCCN(c2nsc3ccccc23)C1 (centres undefined) 2.35 µM
CCOC(=O)c1c(-c2ccc(OC)cc2)csc1NC(=O)C1CCCO1 (centres undefined) 14.8 µM
